Assay outcomes from PubChem.
Luciferase inh – inhibitors of firefly (Photinus pyralis) luciferase; P08659; purified P. pyralis luciferase, luminescence, biochemical; Potency, µM (doses to about 115 µM), hits mostly inhibitors; hit rate 2.5% among 76,000; AID 1347043; note: nearly all actives have a fitted effect of over 65% in size
Target sequence (P08659 whole entry, looked up): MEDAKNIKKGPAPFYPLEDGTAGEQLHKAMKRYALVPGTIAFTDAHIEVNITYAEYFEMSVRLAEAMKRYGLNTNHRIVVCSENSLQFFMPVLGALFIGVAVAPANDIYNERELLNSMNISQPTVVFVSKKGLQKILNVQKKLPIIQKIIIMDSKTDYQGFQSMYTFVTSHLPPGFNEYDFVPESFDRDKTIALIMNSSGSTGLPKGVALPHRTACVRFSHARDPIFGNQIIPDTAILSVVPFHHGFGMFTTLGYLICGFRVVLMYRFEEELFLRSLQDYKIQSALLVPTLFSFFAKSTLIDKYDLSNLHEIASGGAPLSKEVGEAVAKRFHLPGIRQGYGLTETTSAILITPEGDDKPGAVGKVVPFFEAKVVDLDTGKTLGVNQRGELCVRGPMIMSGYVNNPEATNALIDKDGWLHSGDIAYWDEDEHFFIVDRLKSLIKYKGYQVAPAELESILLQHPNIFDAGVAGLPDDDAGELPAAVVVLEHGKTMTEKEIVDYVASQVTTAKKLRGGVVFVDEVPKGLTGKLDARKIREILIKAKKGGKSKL
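Cell-free enzyme assay, 10nM P. pyralis luciferase, luciferin and ATP each at 10uM. Inhibition profiled over a 6-point titration, read as luminescence.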
HEK cytotox – kills HEK 293 cells; AID 1345083; hit rate 6.6% among 94,000; Potency, µM (top dose mostly 115 µM), for inactives: top-dose activity change, negative = cytotoxicity, most hits filed as inhibitors; HEK 293 viability, ATP luminescence (CellTiter-Glo), 48-72 h; note: nearly all actives have a fitted effect of over 60% in size
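Pintool-delivered compounds were incubated with HEK 293 cells (250 cells/well) at 37 degree Celsius for 48 or 72 hr. ATP-dependent luminescence (CellTiter-Glo) then reported remaining viable cells.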
NIH3T3 tox – NIH 3T3 cell cytotoxicity | NIH 3T3 viability, CellTiter-Glo ATP luminescence, 48-72 h | Potency, µM (titrated, usually from 96.7 µM), for inactives: at the highest dose activity change, negative = cytotoxicity, hits mostly inhibitors | hit rate 4.3% among 94,000; note: nearly all actives have a fitted effect of over 55% in size
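Cytotoxicity was measured by CellTiter-Glo ATP luminescence after 48 or 72 h compound exposure at 37 °C. Mouse NIH 3T3 fibroblasts were seeded at 400 cells/well and dosed by 23 nL pin transfer.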
GPT2 inh – blocks human glutamate pyruvate transaminase 2; Q8TD30; Recombinant GPT2, coupled pyruvate oxidase/HRP Amplex Red fluorescence; Potency, µM (top dose mostly 57.7 µM), without a hit: at the top dose activity change, negative = inhibition, usual class: inhibitors; hit rate 0.25% among 100,000; AID 1671188; note: nearly all actives have a fitted effect of over 60% in size
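GPT2 10ng/uL, a-KG 250uM, L-Ala 2mM, HEPES pH7.5 + 0.0001% Tween; 30 min RT. Then Amplex mix (PO/HRP/ThPP), 30 min RT dark, fluorescence. AOA 50uM used as positive control.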
NPR1 antag – human Npr1 receptor antagonism. HEK293 hNpr1 GloSensor cGMP, ANP-stimulated luminescence. Potency, µM (highest dose often 46.3 µM), inactives show top-dose activity change, negative = inhibition, usual class: inhibitors. AID 1347048. P16066. hit rate 1.6% among 76,000; calls by dose curve; note: nearly all actives have a fitted effect of over 60% in size
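Compound pre-incubated 30 min at room temperature on GloSensor-loaded HEK293 cells stably carrying hNpr1 and the pGS-40F cGMP biosensor. Stimulation uses hNppA at 0.1 nM final; luminescence is taken at baseline and 20 min post-agonist.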
* = called active by the depositor; i = inactive; ? = inconclusive; nt = no result shown; [ ] = another dose, or the depositor's remark. Rows were chosen to be rich in hits. Some 10% of all compounds tested hit in one or more screens of this group. Unless noted, calls come from the whole dose curve; as a rule, active = well fitted curve in the direction sought with a large enough effect; inconclusive = small, poorly fitted or top-dose-only effect, or another doubt; inactive = no such curve, though single readings can be large; an effect the other way counts as inactive or inconclusive. % is set by controls: 0 for no effect and ±100 for the full control effect; potency is the fitted concentration of half-maximal effect.

SMILES	Luciferase inh	HEK cytotox	NIH3T3 tox	GPT2 inh	NPR1 antag
CC(C)NC(=O)NC[C@H]1C[C@@H]2CCN1C[C@@H]2CN(C)Cc1ccccc1	i	-9.7%[172 µM]	-20.6%[174 µM]	-10.4%[88.5 µM]	3.3%[70.6 µM]
COc1cc2c(cc1OCc1ccccc1)N(C(=O)c1cc3ccccc3n1C)CC21CCN(C)CC1	i	25.1µM*	12.6µM*	i	-1.8%
Cc1cccc(NC(=O)c2ccc(C(F)(F)F)cc2C(=O)O)n1	nt	nt	nt	i	nt
Cc1nc(-c2cccs2)cc([C@H]2CN3CC[C@H]2C[C@@H]3CNC(=O)C(C)(C)C)n1	i	?	?	-20.5%[88.5 µM]	-8.1%[70.6 µM]
O=C(NC[C@H]1C[C@@H]2CCN1C[C@@H]2CN1CCC(Cc2ccccc2)CC1)c1ccccc1	i	25.1µM*	25.1µM*	1.8%[88.5 µM]	0.1%[70.6 µM]
C#C[C@H]1CN2CC[C@H]1C[C@@H]2COC(=O)Nc1ccc(Br)cc1	i	?	?	?	-3.0%[70.6 µM]
Cc1nc(-c2ccco2)cc([C@H]2CN3CC[C@H]2C[C@@H]3CNC(=O)C2CCCCC2)n1	i	?	?	i	?
CSc1cccc(NC(=O)NC[C@H]2C[C@@H]3CCN2C[C@@H]3CN(C)c2ccccc2)c1	?	25.1µM*	31.6µM*	i	-17.2%[70.6 µM]
O=C(NC[C@H]1C[C@@H]2CCN1C[C@@H]2CN1CCC(Cc2ccccc2)CC1)Nc1ccccc1	i	31.6µM*	?	4.1%	-1.5%
COc1cc2c(cc1OCc1ccccc1)NC(=O)C21CCN(Cc2cccc(O)c2)CC1	?	35.5µM*	22.4µM*	3.5%	1.2%
CSc1cccc(NC(=O)NC[C@H]2C[C@@H]3CCN2C[C@@H]3CN(C)Cc2ccccc2)c1	i	28.2µM*	22.4µM*	1.1%	-1.0%
O=C(c1ccccn1)N1C[C@@H]2C[C@H](C1)c1ccc(NS(=O)(=O)c3cccs3)c(=O)n1C2	i	-8.9%	-28.4%	i	1.1%
COc1cc2c(cc1CCc1ccccc1)N(C(=O)[C@@H]1CCCO1)CC21CCN(C(C)=O)CC1	i	?	?	i	2.1%
COCC(=O)NC[C@H]1C[C@@H]2CCN1C[C@@H]2c1cc(C2CCCCC2)nn1C	i	0.0%[172 µM]	-11.1%[174 µM]	-16.1%[88.5 µM]	-2.1%[70.6 µM]
CCN1C[C@]2(COC(=O)c3ccccc3N3C(=O)C[C@H](C)C3=O)CC[C@H](OC)[C@@]34[C@@H]5C[C@H]6[C@H](OC)[C@@H]5[C@](O)(C[C@@H]6OC)[C@](O)([C@@H](OC)[C@H]23)[C@@H]14	nt	nt	nt	i	nt
CC[C@H]1CN2CC[C@H]1C[C@@H]2CNCc1ccc(C(F)(F)F)cc1	i	?	89.1µM*	?	-0.9%[70.6 µM]
Cc1nc(-c2ccccc2)cc([C@H]2CN3CC[C@H]2C[C@@H]3CNC(=O)C2CC2)n1	i	-11.6%[172 µM]	-22.6%[174 µM]	?	-1.3%[70.6 µM]
CC[C@H]1CN2CC[C@H]1C[C@@H]2CNC(=O)c1ccc2ccccc2c1	i	?	?	4.4%[88.5 µM]	-12.0%[70.6 µM]
O=C(c1ccccc1)N1C[C@@H]2C[C@H](C1)c1c(/C=C/c3ccc(Cl)cc3)ccc(=O)n1C2	i	89.1µM*	?	-8.8%[88.5 µM]	1.0%[70.6 µM]
Cc1nc(-c2ccccc2Br)cc([C@H]2CN3CC[C@H]2C[C@@H]3CNC(=O)c2ccc(N(C)C)cc2)n1	i	28.2µM*	?	i	-8.1%
C=CCNC(=O)NC[C@H]1C[C@@H]2CCN1C[C@@H]2c1cc(-c2ccco2)nc(C)n1	i	-9.4%[172 µM]	-3.3%[174 µM]	i	2.7%[70.6 µM]
CSc1cccc(NC(=O)NC[C@H]2C[C@@H]3CCN2C[C@@H]3CN2CCN(c3ccccc3)CC2)c1	i	22.4µM*	20µM*	i	-1.5%
CC[C@H]1CN2CC[C@H]1C[C@@H]2COC(=O)Nc1cc(OC)cc(OC)c1	i	100µM*	?	-4.3%[88.5 µM]	2.6%[70.6 µM]
CC[C@H]1CN2CC[C@H]1C[C@@H]2CNCc1ccc(-c2ccccc2)cc1	i	25.1µM*	28.2µM*	-7.9%[88.5 µM]	-16.4%[70.6 µM]
COc1cc2c(cc1OC1CCCC1)NC(=O)C21CCN(c2ccnc(C)n2)CC1	i	?	79.4µM*	-0.5%[88.5 µM]	-10.0%[70.6 µM]
SMILES	Luciferase inh	HEK cytotox	NIH3T3 tox	GPT2 inh	NPR1 antag
Cn1nc(C2CCCCC2)cc1[C@H]1CN2CC[C@H]1C[C@@H]2CNC(=O)COc1ccccc1	i	44.7µM*	?	i	-0.3%
Cc1cc(C)n(CCC(=O)N2[C@H]3CC[C@@H]2c2cnc(-c4ccc(F)cc4)nc2C3)n1	i	-2.9%	-8.7%	-1.7%	8.2%
Cc1nc(-c2ccc(F)cc2)cc([C@H]2CN3CC[C@H]2C[C@@H]3CNC(=O)C2CC2)n1	i	?	?	2.9%[88.5 µM]	1.5%[70.6 µM]
CS(=O)(=O)NC[C@H]1C[C@@H]2CCN1C[C@@H]2CN1CCc2ccccc2C1	i	-21.2%[172 µM]	-21.8%[174 µM]	2.0%[88.5 µM]	7.9%[70.6 µM]
COc1cc2c(cc1OCC1CC1)NC(=O)C21CCN(c2cc(NC3CC3)ncn2)CC1	i	89.1µM*	25.1µM*	-3.1%[88.5 µM]	-8.7%[70.6 µM]
Cc1ccnc(N2CC3CCC(C2)N3CC(F)(F)F)c1[N+](=O)[O-]	nt	?	-19.2%	i	nt
Cn1nc(-c2ccccc2)cc1[C@H]1CN2CC[C@H]1C[C@@H]2CNC(=O)Nc1ccccc1	i	50.1µM*	50.1µM*	1.0%[88.5 µM]	-0.3%[70.6 µM]
CN(Cc1ccccc1)C[C@H]1CN2CC[C@H]1C[C@@H]2CNC(=O)c1ccc(N(C)C)cc1	i	?	?	i	0.1%[70.6 µM]
CC[C@H]1CN2CC[C@H]1C[C@@H]2CNCc1ccc(OC)cc1	i	?	-24.0%[230 µM]	i	-4.0%[70.6 µM]
Cc1nc(-c2ccccc2)cc([C@H]2CN3CC[C@H]2C[C@@H]3CN(Cc2ccco2)Cc2ccco2)n1	i	?	22.4µM*	2.6%	-15.9%
COc1cc2c(cc1OCc1ccccc1)N(C(=O)c1ccncc1)CC21CCN(C)CC1	i	?	-25.9%	4.0%	1.4%
COc1cc2c(cc1Oc1ccccc1)NC(=O)C21CCN(c2ncc(F)cn2)CC1	i	89.1µM*	?	-11.6%[88.5 µM]	-17.4%[70.6 µM]
O=C(c1ccc2c(c1)OCO2)N1[C@H]2CC[C@@H]1c1cnc(-c3ccc(F)cc3)nc1C2	i	44.7µM*	?	-8.0%	-11.4%
Cn1nc(C2CCCCC2)cc1[C@H]1CN2CC[C@H]1C[C@@H]2CN	i	100µM*	?	0.6%[88.5 µM]	1.4%[70.6 µM]
Cn1nc(-c2ccccc2)cc1[C@H]1CN2CC[C@H]1C[C@@H]2CNC(=O)Nc1cccc(C#N)c1	i	-27.7%	-21.0%	-5.7%	4.7%
O=C(NC[C@H]1C[C@@H]2CCN1C[C@@H]2CN1CCC(Cc2ccccc2)CC1)c1ccc(C(F)(F)F)cc1	i	79.4µM*	?	-16.1%	1.0%
Cc1nc(-c2ccccc2Br)cc([C@H]2CN3CC[C@H]2C[C@@H]3CNC(=O)c2ccc(C(C)(C)C)cc2)n1	i	10µM*	25.1µM*	0.5%	-11.7%
FC(F)(F)CN1C2CCC1CN(c1nnc(Cl)c3ccccc13)C2	nt	79.4µM*	?	-9.6%	nt
